Bioassay records deposited in PubChem BioAssay by several laboratories.
EP2 modulator: EP2 receptor (human) modulation | P43116 | EP2-expressing cells, cAMP HTRF FRET, PGE2 co-stimulation | induction, % at 25 µM | hit rate 0.83% among 260,000 | AID 940;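 active means compounds whose cAMP rise, as percent of the full-agonist control response, exceeds 60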;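 further: rat C6 glioma line stably carrying human EP2 under a CMV promoter; the protocol text gives 20 µM as final concentration; 100% = response of wells given 1 µM PGE2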
PGE2 EP2 inh: EP2 receptor (human) inhibition. AID 1422. C6 glioma cells expressing human EP2, cAMP TR-FRET; cells stimulated with saturating PGE2. inhibition, % at 25 µM. hit rate 0.52% among 260,000. P43116;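 active means percent inhibition above 40 after rounding to a whole number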;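 further: rat C6 glioma host cells with rolipram phosphodiesterase inhibitor present; the protocol text gives 20 µM as final concentration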
S1P3 antag: S1P3 (human) receptor antagonism; inhibition, % at 4.98 µM; hit rate 0.27% among 170,000; CHO S1P3 NFAT-BLA reporter, FRET fluorescence, antagonist mode; Q99500;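 active means inhibition above the plate cutoff, the mean inhibition of test wells on that plate plus 3 SD, cut at about 28% in these data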;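 further: cells challenged with S1P at its EC80 of 0.8 µM; blue over green emission ratio from cleaved BLA substrate after 4 h stimulation; 0% = S1P-stimulated wells and 100% = unstimulated DMSO-only wells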
Target sequence (Q99500 whole entry, looked up): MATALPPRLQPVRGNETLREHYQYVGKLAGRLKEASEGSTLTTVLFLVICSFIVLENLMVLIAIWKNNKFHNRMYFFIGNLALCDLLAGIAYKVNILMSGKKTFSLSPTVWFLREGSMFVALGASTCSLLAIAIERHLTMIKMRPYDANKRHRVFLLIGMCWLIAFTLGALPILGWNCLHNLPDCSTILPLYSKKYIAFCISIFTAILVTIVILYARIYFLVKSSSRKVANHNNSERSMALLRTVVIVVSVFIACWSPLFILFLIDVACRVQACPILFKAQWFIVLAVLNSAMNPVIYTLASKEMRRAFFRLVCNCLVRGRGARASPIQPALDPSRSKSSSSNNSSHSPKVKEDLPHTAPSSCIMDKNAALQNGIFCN
S1P4 ag: agonists of human S1P4 receptor. O95977. S1P4-expressing cell line, agonist reporter assay. activation, % at 4.98 µM. hit rate 0.35% among 220,000; in the data active means activation above about 11%;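 further: 0% = DMSO vehicle and 100% = reference agonist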
Pf gametocyte: inhibitors of late stage P. falciparum gametocyte viability. P. falciparum stage V gametocytes, ATP luminescence, 24 h. inhibition, % at 10.9 µM. hit rate 0.065% among 150,000;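 active means inhibition above the mean plus 3 SD of compounds within the control limits, set per campaign, cut at about 38% in these data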;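 further: 0% = DMSO wells and 100% = medium only without gametocytes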
S1P4 antagonist: antagonists of human S1P4 receptor; O95977; inhibition, % at 4.98 µM; S1P4-expressing cells, antagonist mode, reporter read-out; hit rate 0.26% among 220,000; in the data active means inhibition above about 29%;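 further: 0% = wells stimulated with agonist and 100% = vehicle wells without agonist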
EP2 cAMP induct: EP2 receptor cAMP induction, counter-screens negative; shares compounds with EP2 modulator; C6 glioma EP2 cells, cAMP HTRF induction; plus low (about EC15) PGE2 agonist; calls only at 20 µM (by protocol); hit rate 47% among 1,300; AID 1080;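 active means cAMP induction above 50% in the main assay while under 30% in all four parallel counter assays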;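 further: rat C6 glioma cells stably expressing human EP2 receptor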
* = called active by the depositor; i = inactive; · = not tested or not shown; + = active, no number; ! = not active in a repeat. Most compounds without a hit are left out; they make up all but 1.9% or so of the library.

SMILES | EP2 modulator | PGE2 EP2 inh | S1P3 antag | S1P4 ag | Pf gametocyte | S1P4 antagonist | EP2 cAMP induct
CC(C)N(c1nnc(N)s1)C(C)C | 23 | 7 | · | 0 | · | -2 | ·
COc1cccc(C(c2nnnn2C(C)(C)C)N2CCN(C)CC2)c1OC (stereo not drawn) | -2 | 14 | · | · | · | · | ·
COc1ccc([C@@H]2CN(C(=O)c3cc(F)cc(F)c3)C[C@H]2C(=O)O)cc1 | 9 | · | · | · | · | · | ·
CCOc1ccc(Oc2c(/C=N/NC(N)=O)c(C)nn2-c2ccccc2)cc1 | 32 | 15 | -21 | -2 | -8 | -7 | ·
COc1ccc(/C(O)=C2/C(=O)C(=O)N(CCCN3CCOCC3)C2c2cccc3ccccc23)cc1 (stereo not drawn) | 7 | 4 | · | · | · | · | ·
COc1cc(C2NC(=O)NC3=C2C(=O)N(CCCO)C3)ccc1O (stereo not drawn) | 5 | 11 | · | · | · | · | ·
COC(=O)C1CCN(CC(=O)Nc2ccccc2Sc2ccccc2)CC1 | 59 | 6 | 0 | 1 | -5 | -5 | ·
CCc1ccc2[nH]c(=O)c(CN(Cc3nnnn3C3CCCC3)C3CCCCC3)cc2c1 | 74*! | 12 | -15 | 0 | · | -9 | +
COc1ccc(-c2nnc(N3CCC(C)CC3)c3ccccc23)cc1 | 66* | · | · | -1 | -33 | -9 | i
CCCCc1nc(SCCOC)c2c(=O)n(C)c(=O)n(C)c2n1 | 59 | 6 | -13 | 1 | -23 | 3 | i
O=C(O)c1ccc(C(=O)O)c(C(=O)Nc2ccc3c(c2)Cc2ccccc2-3)c1 | 92* | 61* | · | · | · | · | +
CC(Sc1ccc2ccccc2n1)C(=O)O (stereo not drawn) | 97* | · | · | 0 | · | 17 | i
CC(C)n1nc(CC(=O)N2CCCCC2c2nc3ccccc3[nH]2)c2ccccc2c1=O (stereo not drawn) | -7 | · | · | · | · | · | ·
CC(=O)NC(c1ccccc1)c1cccnc1 (stereo not drawn) | 70* | 6 | 20 | 1 | -9 | -13 | i
COc1cnc(-c2ccccc2)nc1Sc1ccccc1 | 41 | 3 | 11 | 1 | · | -1 | ·
COc1ccc(OC)c(/C=C2/N=C(c3ccc(NC(C)=O)cc3)OC2=O)c1 | -40 | 9 | · | · | · | · | ·
COC(=O)CSc1nc(-c2ccccc2)nc2ccccc12 | 68* | 3 | -21 | 0 | 3 | -1 | +
Clc1ccc(-c2cc(COc3ccc4ccccc4c3)no2)cc1 | 15 | · | · | 6 | · | -3 | ·
CCC(=O)OCCSc1nc2ccccc2s1 | -38 | 9 | · | · | · | · | ·
COc1ccc(C2CC(C(F)(F)F)n3nc(C(N)=O)c(Cl)c3N2)cc1OC (stereo not drawn) | 75* | 4 | 2 | 2 | · | -8 | i
CC(=O)Nc1ccc(C2=NN(c3ccccc3)C(c3cccs3)C2)cc1 (stereo not drawn) | 76* | 11 | 6 | 3 | 8 | -11 | i
Cc1cc(Nc2ccc(Br)cc2)n2nc(C)nc2n1 | 88* | 5 | 8 | 1 | · | -14 | i
CCOC(=O)c1cnc(SC)nc1Nc1cccc2ccccc12 | 62* | 6 | · | 2 | 8 | -7 | ·
C[n+]1cn(CC(O)COc2ccc3ccccc3c2)c2ccccc21 (stereo not drawn) | -2 | 7 | · | · | · | · | ·
CCOC(=O)c1c(NC(C)=O)sc2c(O)cccc12 | 0 | 8 | -4 | 0 | -18 | -7 | ·
SMILES | EP2 modulator | PGE2 EP2 inh | S1P3 antag | S1P4 ag | Pf gametocyte | S1P4 antagonist | EP2 cAMP induct
CCCn1c(-c2ccccc2N)n[nH]c1=S | -1 | 12 | · | · | · | · | ·
O=C(O)CCn1c(SCCOc2ccccc2)nc2ccccc21 | · | · | · | · | 11 | · | ·
COc1cccc2[nH]c3c(N4CCC(C)CC4)ncnc3c12 | 80* | 6 | 3 | 1 | · | 7 | +
O=C(COC(=O)c1ccc(S(=O)(=O)N2CCCC2)cc1)Nc1ccc(F)cc1F | 87* | 4 | -10 | 0 | 9 | 3 | i
CCCn1nnc(NC(=O)COc2cccc(C)c2)n1 | -44 | 4 | · | · | · | · | ·
CN(c1ccccc1)c1nc(N2CCCC2)nc(-n2ccnc2)n1 | 82* | 13 | -28 | -1 | · | -12 | +
O=C(N/N=C\c1cccc(Cl)c1)c1ccc(Cn2cccn2)o1 | -14 | 3 | 17 | 0 | -20 | 2 | ·
C[C@@H](Cn1nnc2ccccc21)NC(=O)CCn1cnc2ccccc21 | -8 | 8 | · | · | · | · | ·
CCc1c(C)[nH]c2ccc(C)cc2c1=S | 54 | 16 | · | · | · | · | ·
